Inconclusive results are not listed. The source made the active and inactive calls. The calls were made as follows, unless noted: active = hit-call score of the fitted dose curve at least 0.9, where 1 is the maximum; inconclusive = response in the unintended direction; inactive = score below 0.9.
Legend:
[1] = ATG_NRF2_ARE_CIS: Attagene CIS-FACTORIAL HepG2 Assay for human Nuclear Factor Erythroid 2 Related Factor 2 (NFR2) response to Antioxidant Response Elements (ARE) (AID 2282992; active = hit-call score of the fitted dose curve at least 0.9, where 1 is the maximum; inactive = score below 0.9;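 as to AC50: reporter mRNA level measured by RT-PCR and capillary electrophoresis fluorescence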); details: HepG2 Attagene ARE/NRF2 reporter, transcription factor activity; actives raise or lower the signal
In short: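 Multiplexed reporter mRNA profiling in HepG2 after a 24 h chemical exposure. Curves fitted in both directions relative to DMSO negative control.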

[2] = ATG_Oct_MLP_CIS: Attagene CIS-FACTORIAL HepG2 Assay for human Octamer-Binding Transcription Factor (Oct) (AID 2282993; active = hit-call score of the fitted dose curve at least 0.9, where 1 is the maximum; inactive = score below 0.9); details: HepG2 Attagene cis-factorial Oct reporter, mRNA; actives raise or lower the signal
In short: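 HepG2, transient MRTU transfection, cis promoter elements; 24 h dosing; RT-PCR/CE fluorescence read-out of reporter mRNA; fit both directions vs DMSO.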

[3] = biological target: Cellular tumor antigen p53 (Homo sapiens) (UniProt P04637); experiment: ATG_p53_CIS: Attagene CIS-FACTORIAL HepG2 Assay for human p53 Transcription Factor (AID 2282994; active = hit-call score of the fitted dose curve at least 0.9, where 1 is the maximum; inactive = score below 0.9); details: HepG2 p53 cis-element reporter, Attagene mRNA; actives raise or lower the signal
Sequence of Cellular tumor antigen p53 (Homo sapiens) (P04637 whole entry, looked up): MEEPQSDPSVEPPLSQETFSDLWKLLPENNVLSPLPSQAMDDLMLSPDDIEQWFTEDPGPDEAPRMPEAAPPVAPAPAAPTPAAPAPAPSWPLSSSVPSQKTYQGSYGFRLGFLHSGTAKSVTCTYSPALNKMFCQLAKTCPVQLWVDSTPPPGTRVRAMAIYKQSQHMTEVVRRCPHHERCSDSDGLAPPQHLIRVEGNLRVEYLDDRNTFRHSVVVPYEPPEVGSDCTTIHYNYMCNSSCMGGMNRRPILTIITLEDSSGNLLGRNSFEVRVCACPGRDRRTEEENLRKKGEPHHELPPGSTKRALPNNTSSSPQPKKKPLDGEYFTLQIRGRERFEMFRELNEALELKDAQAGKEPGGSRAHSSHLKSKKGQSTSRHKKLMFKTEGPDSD
In short: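 Multiplexed reporter mRNA assay in human HepG2 liver cells; cis-regulated units report endogenous factor activity. Values come from bidirectional curve fitting against DMSO negative control after 24 h treatment.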

[4] = biological target: human Peroxisome Proliferator-activated Receptor delta (PPARd), PPARD (gene 5467) (UniProt Q03181); experiment: ATG_PPARd_TRANS: Attagene TRANS-FACTORIAL HepG2 Assay for human Peroxisome Proliferator-activated Receptor delta (PPARd) (AID 2283002)
Sequence of human Peroxisome Proliferator-activated Receptor delta (PPARd), PPARD (gene 5467) (Q03181 whole entry, looked up, the tested form may be a part): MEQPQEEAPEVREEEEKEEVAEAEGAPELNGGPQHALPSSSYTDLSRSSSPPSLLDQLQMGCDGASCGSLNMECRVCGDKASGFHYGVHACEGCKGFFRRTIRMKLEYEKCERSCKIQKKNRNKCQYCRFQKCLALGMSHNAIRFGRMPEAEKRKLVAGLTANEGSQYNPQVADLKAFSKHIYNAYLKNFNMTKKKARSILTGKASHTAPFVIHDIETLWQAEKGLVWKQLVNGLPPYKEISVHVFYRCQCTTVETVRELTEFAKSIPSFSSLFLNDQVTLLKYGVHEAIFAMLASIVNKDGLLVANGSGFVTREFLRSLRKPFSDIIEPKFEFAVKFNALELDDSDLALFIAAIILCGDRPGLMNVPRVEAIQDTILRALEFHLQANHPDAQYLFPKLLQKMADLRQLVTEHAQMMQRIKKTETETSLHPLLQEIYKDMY
In short: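 Transient HepG2 transfection (multiple GAL4-UAS RTUs, chimeric receptor-Gal4); 24 h dosing; total RNA → oligo(dT) RT → PCR → 6-FAM primer extension → HpaI cut → CE. Positive direction vs DMSO.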

[5] = biological target: human Retinoic Acid Receptor beta (RARb), RARB (gene 5915) (UniProt P10826); experiment: ATG_RARb_TRANS: Attagene TRANS-FACTORIAL HepG2 Assay for human Retinoic Acid Receptor beta (AID 2283004)
Sequence of human Retinoic Acid Receptor beta (RARb), RARB (gene 5915) (P10826 whole entry, looked up, the tested form may be a part): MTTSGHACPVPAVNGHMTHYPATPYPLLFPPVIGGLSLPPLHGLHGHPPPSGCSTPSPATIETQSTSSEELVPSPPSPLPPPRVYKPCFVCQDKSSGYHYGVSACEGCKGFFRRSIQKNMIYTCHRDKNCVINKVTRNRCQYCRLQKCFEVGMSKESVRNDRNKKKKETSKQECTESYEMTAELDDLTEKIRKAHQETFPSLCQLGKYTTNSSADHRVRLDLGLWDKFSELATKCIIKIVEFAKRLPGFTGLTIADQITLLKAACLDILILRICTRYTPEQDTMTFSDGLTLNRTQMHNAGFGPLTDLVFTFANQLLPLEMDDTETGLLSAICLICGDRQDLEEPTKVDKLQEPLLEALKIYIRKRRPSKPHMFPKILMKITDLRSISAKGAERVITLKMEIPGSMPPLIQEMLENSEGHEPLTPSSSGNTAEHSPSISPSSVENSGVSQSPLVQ
In short: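 Readout is reporter mRNA induction: RNA reverse-transcribed, PCR-amplified, FAM-labelled, HpaI-cut and resolved by capillary electrophoresis. Transiently transfected HepG2 cells carrying exogenous NR–Gal4 chimeras were dosed for 24 h; activity fitted upward relative to DMSO.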

[6] = biological target: Retinoic acid receptor alpha (Homo sapiens) (UniProt P10276); experiment: ATG_RARa_TRANS: Attagene TRANS-FACTORIAL HepG2 Assay for human Retinoic Acid Receptor alpha (RARa) (AID 2283005)
Sequence of Retinoic acid receptor alpha (Homo sapiens) (P10276 whole entry, looked up, the tested form may be a part): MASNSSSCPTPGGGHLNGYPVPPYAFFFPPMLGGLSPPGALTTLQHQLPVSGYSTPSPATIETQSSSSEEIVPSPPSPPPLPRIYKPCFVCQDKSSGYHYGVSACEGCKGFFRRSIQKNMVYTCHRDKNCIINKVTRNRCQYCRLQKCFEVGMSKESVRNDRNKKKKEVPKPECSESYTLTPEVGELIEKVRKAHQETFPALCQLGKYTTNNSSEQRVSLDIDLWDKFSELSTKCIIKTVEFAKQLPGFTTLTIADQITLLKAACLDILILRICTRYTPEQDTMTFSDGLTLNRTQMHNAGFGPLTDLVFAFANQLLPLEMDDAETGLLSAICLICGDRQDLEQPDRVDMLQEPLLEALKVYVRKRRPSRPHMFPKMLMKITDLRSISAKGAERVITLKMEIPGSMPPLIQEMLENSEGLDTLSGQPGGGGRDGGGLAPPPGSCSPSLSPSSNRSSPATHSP
In short: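 Reporter transcripts, measured by RT-PCR with fluorescent labeling and capillary electrophoresis after 24 h dosing, reflect activity of an exogenous human RARa–GAL4 fusion in transiently transfected HepG2. Fitted for increase relative to DMSO.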

[7] = biological target: Peroxisome proliferator-activated receptor gamma (Homo sapiens) (UniProt P37231); experiment: ATG_PPARg_TRANS: Attagene TRANS-FACTORIAL HepG2 Assay for human Peroxisome Proliferator-activated Receptor-gamma (PPARg) (AID 2283007)
Sequence of Peroxisome proliferator-activated receptor gamma (Homo sapiens) (P37231 whole entry, looked up, the tested form may be a part): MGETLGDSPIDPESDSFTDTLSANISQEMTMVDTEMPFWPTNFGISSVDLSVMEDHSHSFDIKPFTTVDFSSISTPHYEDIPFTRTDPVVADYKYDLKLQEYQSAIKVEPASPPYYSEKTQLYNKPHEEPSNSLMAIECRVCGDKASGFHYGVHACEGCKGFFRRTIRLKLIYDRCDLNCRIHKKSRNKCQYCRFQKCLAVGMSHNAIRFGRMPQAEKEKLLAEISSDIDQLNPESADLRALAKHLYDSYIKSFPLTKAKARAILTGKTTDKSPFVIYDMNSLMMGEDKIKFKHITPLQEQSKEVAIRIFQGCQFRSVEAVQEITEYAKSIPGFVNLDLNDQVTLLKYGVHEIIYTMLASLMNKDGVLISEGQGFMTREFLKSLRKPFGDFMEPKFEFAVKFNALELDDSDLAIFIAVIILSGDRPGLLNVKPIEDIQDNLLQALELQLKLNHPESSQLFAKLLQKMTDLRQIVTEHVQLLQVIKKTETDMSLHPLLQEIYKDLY
In short: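 Read-out: reporter mRNA induction, detected by fluorescence after RT-PCR and capillary electrophoresis. Transiently transfected human HepG2 liver cells carrying a chimeric NR-Gal4 construct were dosed for 24 h; activity was fitted upward relative to DMSO.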

[8] = biological target: Nuclear receptor subfamily 1 group I member 2 (Homo sapiens) (UniProt O75469); experiment: ATG_PXR_TRANS: Attagene TRANS-FACTORIAL HepG2 Assay for human Pregnane X Receptor (PXR) (AID 2283008)
Sequence of Nuclear receptor subfamily 1 group I member 2 (Homo sapiens) (O75469 whole entry, looked up, the tested form may be a part): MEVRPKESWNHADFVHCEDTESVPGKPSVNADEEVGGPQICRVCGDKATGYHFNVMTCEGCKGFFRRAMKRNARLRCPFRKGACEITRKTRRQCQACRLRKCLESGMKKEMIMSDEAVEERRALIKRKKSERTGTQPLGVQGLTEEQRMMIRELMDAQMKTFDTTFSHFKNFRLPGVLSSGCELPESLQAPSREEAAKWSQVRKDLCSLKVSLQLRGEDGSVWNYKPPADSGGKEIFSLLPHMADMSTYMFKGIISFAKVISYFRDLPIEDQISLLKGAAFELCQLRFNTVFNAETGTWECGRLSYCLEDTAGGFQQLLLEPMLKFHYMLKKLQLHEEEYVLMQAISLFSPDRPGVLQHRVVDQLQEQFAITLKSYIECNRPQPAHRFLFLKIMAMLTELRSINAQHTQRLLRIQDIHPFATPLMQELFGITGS
In short: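 Measures mRNA induction of a GAL4-UAS-driven reporter in human HepG2 cells transiently expressing PXR fused to Gal4, following 24 h treatment. DMSO served as negative control and baseline.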

[9] = biological target: human Retinoic Acid Receptor gamma (RARg), RARG (gene 5916) (UniProt P13631); experiment: ATG_RARg_TRANS: Attagene TRANS-FACTORIAL HepG2 Assay for human Retinoic Acid Receptor gamma (RARg) (AID 2283009)
Sequence of human Retinoic Acid Receptor gamma (RARg), RARG (gene 5916) (P13631 whole entry, looked up, the tested form may be a part): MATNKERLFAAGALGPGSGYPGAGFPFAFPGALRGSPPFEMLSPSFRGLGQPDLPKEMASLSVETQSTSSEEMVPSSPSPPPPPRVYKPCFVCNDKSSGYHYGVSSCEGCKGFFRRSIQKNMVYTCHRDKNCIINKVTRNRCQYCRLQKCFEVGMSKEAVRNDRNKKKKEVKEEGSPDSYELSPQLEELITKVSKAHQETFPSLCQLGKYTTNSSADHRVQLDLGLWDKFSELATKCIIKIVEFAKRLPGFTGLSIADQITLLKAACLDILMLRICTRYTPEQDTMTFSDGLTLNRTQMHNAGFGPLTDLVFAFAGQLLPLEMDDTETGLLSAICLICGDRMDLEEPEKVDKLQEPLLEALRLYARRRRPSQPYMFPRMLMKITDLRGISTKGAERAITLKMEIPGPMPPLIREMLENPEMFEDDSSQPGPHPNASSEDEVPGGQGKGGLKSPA
In short: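 HepG2 cells transiently transfected with multiplexed reporter units expressing chimeric RARg-GAL4 and GAL4-UAS-driven reporters; 24 h compound exposure. Reporter mRNA quantified by RT-PCR with fluorescent labelling and capillary electrophoresis; gain-of-signal fitted relative to DMSO baseline.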

[10] = biological target: human RAR-related Orphan Receptor beta (RORb), RORB (gene 6096) (UniProt Q92753); experiment: ATG_RORb_TRANS: Attagene TRANS-FACTORIAL HepG2 Assay for human RAR-related Orphan Receptor beta (RORb) (AID 2283010)
In short: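 HepG2 cells were transiently transfected with multiplexed GAL4-UAS reporter units expressing chimeric nuclear receptor–GAL4 proteins, then dosed for 24 h. Reporter mRNA was quantified by RT-PCR with fluorescent labelling and capillary electrophoresis; gain of signal was fitted relative to DMSO.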

[11] = biological target: human RAR-related Orphan Receptor gamma (RORg), RORC (gene 6097) (UniProt P51449); experiment: ATG_RORg_TRANS: Attagene TRANS-FACTORIAL HepG2 Assay for human RAR-related Orphan Receptor gamma (RORg) (AID 2283011)
Sequence of human RAR-related Orphan Receptor gamma (RORg), RORC (gene 6097) (P51449 whole entry, looked up, the tested form may be a part): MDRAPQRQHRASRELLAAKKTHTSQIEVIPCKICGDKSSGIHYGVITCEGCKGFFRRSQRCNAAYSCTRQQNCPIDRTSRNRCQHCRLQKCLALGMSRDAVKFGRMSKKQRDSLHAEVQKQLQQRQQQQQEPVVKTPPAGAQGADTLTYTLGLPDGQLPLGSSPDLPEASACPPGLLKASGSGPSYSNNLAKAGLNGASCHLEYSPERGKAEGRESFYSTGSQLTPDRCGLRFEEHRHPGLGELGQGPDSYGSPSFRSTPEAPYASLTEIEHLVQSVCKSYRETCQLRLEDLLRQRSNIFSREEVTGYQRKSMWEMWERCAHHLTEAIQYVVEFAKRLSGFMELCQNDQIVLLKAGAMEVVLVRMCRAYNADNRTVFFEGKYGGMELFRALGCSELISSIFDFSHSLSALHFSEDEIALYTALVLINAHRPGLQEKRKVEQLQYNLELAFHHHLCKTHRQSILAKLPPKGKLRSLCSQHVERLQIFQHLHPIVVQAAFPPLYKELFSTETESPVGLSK
In short: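 Transient MRTU transfection of HepG2 (TRANS format, exogenous NR-Gal4 chimera). 24 h dosing. Total RNA → oligo(dT) RT → PCR → 6-FAM labelling → HpaI cut → CE. Gain vs DMSO.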

[12] = biological target: Retinoic acid receptor RXR-alpha (Homo sapiens) (UniProt P19793); experiment: ATG_RXRa_TRANS: Attagene TRANS-FACTORIAL HepG2 Assay for human Retinoid X Receptor alpha (RXRa) (AID 2283012)
Sequence of Retinoic acid receptor RXR-alpha (Homo sapiens) (P19793 whole entry, looked up, the tested form may be a part): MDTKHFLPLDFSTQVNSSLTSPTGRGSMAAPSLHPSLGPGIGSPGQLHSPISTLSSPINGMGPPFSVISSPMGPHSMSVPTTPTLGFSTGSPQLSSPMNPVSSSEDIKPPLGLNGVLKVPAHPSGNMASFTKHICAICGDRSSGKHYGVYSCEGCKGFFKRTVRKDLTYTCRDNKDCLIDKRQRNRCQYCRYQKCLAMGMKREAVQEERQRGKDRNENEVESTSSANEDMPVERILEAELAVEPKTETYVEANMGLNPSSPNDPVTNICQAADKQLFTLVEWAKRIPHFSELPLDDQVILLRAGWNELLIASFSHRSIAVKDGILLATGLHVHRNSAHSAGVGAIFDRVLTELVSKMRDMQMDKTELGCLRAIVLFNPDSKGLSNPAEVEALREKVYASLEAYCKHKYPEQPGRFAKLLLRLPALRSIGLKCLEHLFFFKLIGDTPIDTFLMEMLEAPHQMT
In short: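 HepG2 cells transiently transfected with multiplexed GAL4-UAS reporter units and chimeric NR-GAL4 fusions, dosed 24 h. Reporter mRNA measured by RT-PCR, FAM labelling, HpaI digestion and capillary electrophoresis; gain-of-signal fitted relative to DMSO baseline.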

[13] = biological target: human Retinoid X Receptor beta (RXRb), RXRB (gene 6257) (UniProt P28702); experiment: ATG_RXRb_TRANS: Attagene TRANS-FACTORIAL HepG2 Assay for human Retinoid X Receptor beta (RXRb) (AID 2283013)
Sequence of human Retinoid X Receptor beta (RXRb), RXRB (gene 6257) (P28702 whole entry, looked up, the tested form may be a part): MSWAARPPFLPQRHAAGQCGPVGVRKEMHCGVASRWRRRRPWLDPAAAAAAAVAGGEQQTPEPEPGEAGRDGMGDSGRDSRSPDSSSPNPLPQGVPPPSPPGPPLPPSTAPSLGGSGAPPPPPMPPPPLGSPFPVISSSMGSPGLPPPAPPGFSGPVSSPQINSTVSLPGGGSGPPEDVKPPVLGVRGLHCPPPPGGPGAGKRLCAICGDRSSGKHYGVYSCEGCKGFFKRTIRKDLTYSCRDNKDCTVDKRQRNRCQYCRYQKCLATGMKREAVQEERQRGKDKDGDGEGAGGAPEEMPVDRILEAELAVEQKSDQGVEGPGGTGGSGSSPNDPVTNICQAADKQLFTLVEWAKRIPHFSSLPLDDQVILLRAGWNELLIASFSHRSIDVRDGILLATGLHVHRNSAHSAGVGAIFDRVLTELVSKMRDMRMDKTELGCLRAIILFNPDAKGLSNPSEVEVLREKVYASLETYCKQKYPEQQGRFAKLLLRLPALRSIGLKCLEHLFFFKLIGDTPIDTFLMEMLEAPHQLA
In short: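 HepG2 cells transiently transfected with multiplexed reporter units driven by GAL4-UAS and exogenous chimeric NR-Gal4 proteins; treated 24 h. Reporter mRNA measured by RT-PCR, 6-FAM labelling and capillary electrophoresis; gain-of-signal fitted versus DMSO baseline.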

[14] = BSK_3C_TissueFactor: BioMAP Diversity Plus: 3C Assay for Tissue Factor Biomarker Activity (AID 2282997; active = hit-call score of the fitted dose curve at least 0.9, where 1 is the maximum; inactive = score below 0.9); details: BioMAP 3C HUVEC, tissue factor biomarker readout; actives raise or lower the signal
In short: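 Human vascular primary cells (umbilical vein endothelium) received test chemical; Tissue Factor was determined by ELISA at 24 h, and both gain and loss of signal versus DMSO were fitted.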

[15] = BSK_3C_uPAR: BioMAP Diversity Plus: 3C Assay for Urokinase-type plasminogen activator receptor (uPAR) Biomarker Activity (AID 2282998; active = hit-call score of the fitted dose curve at least 0.9, where 1 is the maximum; inactive = score below 0.9); details: BioMAP 3C HUVEC, uPAR biomarker ELISA; actives raise or lower the signal
In short: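 A multiplexed primary-cell system built on human umbilical vein endothelium was used, with chemical present for 24 h before reading. Cell-surface uPAR was detected by ELISA; signal change in either direction counted against DMSO.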

[16] = biological target: human Peroxisome Proliferator-activated Receptor alpha (PPARa), PPARA (gene 5465) (UniProt Q07869); experiment: ATG_PPARa_TRANS: Attagene TRANS-FACTORIAL HepG2 Assay for human Peroxisome Proliferator-activated Receptor alpha (PPARa) (AID 2283001);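 also: potency for gain of reporter signal over DMSO so agonist or activator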
In short: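 Reporter transcripts from GAL4-UAS units in transfected HepG2 were quantified 24 h after dosing. Detection used reverse transcription, PCR, fluorescent primer extension and capillary electrophoresis, with DMSO as baseline.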

[17] = read-out: Intercellular Adhesion Molecule 1 (ICAM1), ICAM1 (gene 3383); experiment: BSK_3C_ICAM1: BioMAP Diversity Plus: 3C Assay for Intercellular Adhesion Molecule 1 (ICAM1) Biomarker Activity (AID 2283003; active = hit-call score of the fitted dose curve at least 0.9, where 1 is the maximum; inactive = score below 0.9); details: primary human endothelial cells (HUVEC); actives raise or lower the signal
In short: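 Primary human umbilical vein endothelial cells in the BioMAP 3C system were exposed to chemicals for 24 h, then ICAM-1 was quantified by ELISA. Activity was fitted bidirectionally against the DMSO negative control baseline.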

[18] = BSK_3C_Proliferation: Cell Proliferation Assessment in the BioMAP Diversity Plus: 3C Assay (AID 2283006; active = hit-call score of the fitted dose curve at least 0.9, where 1 is the maximum; inactive = score below 0.9); details: primary human endothelial cells (HUVEC)
In short: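 Human umbilical vein endothelial cells were grown sub-confluent and exposed to chemical for 48 h, then fixed with 10% TCA and stained with 0.1% sulforhodamine B; absorbance at 560 nm gave relative cell number, fitted bidirectionally against DMSO baseline.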

SMILES: Cc1cc(-c2cc(C)c(N)c(C)c2)cc(C)c1N
- outcome [1]: inactive
- outcome [2]: inactive
- AC50 [3]: 80.2 µM (active)
- outcome [4]: inactive
- outcome [5]: inactive
- outcome [6]: inactive
- AC50 [7]: 36.3 µM (active)
- AC50 [8]: 27 µM (active)
- outcome [9]: inactive
- outcome [10]: inactive
- outcome [11]: inactive
- outcome [12]: inactive
- AC50 [13]: 25.4 µM (active)

SMILES: CCCCS(=O)(=O)Cl
- outcome [1]: inactive
- outcome [2]: inactive
- outcome [3]: inactive
- outcome [4]: inactive
- outcome [8]: inactive
- outcome [10]: inactive
- outcome [11]: inactive

SMILES: CC(c1ccccc1)(c1ccc(O)cc1)c1ccc(O)cc1
- AC50 [1]: 11.1 µM (active)
- AC50 [2]: 11.1 µM (active)
- AC50 [3]: 16.2 µM (active)
- outcome [4]: inactive
- outcome [5]: inactive
- outcome [6]: inactive
- outcome [7]: inactive
- AC50 [8]: 2.54 µM (active)

SMILES: CC(C)(c1ccccc1)c1cc(-n2nc3ccccc3n2)c(O)c(C(C)(C)c2ccccc2)c1
- outcome [1]: inactive
- outcome [2]: inactive
- outcome [3]: inactive
- outcome [4]: inactive
- outcome [8]: inactive
- outcome [9]: inactive
- outcome [11]: inactive

SMILES: CC(C)CC(C)(c1ccc(O)cc1)c1ccc(O)cc1
- AC50 [1]: 11.1 µM (active)
- AC50 [2]: 17 µM (active)
- AC50 [3]: 11.1 µM (active)
- outcome [4]: inactive
- outcome [5]: inactive
- outcome [6]: inactive
- AC50 [7]: 11.1 µM (active)
- AC50 [8]: 1.47 µM (active)
- outcome [9]: inactive
- outcome [12]: inactive

SMILES: OC(c1ccc(Cl)cc1)(c1ccc(Cl)cc1)c1cccnc1
- AC50 [1]: 11.1 µM (active)
- outcome [2]: inactive
- outcome [3]: inactive
- outcome [4]: inactive
- outcome [8]: inactive
- outcome [12]: inactive

SMILES: CCCCCCCCCCCCc1cccc(S(=O)(=O)O)c1
- AC50 [1]: 44.3 µM (active)
- outcome [2]: inactive
- outcome [14]: inactive
- outcome [15]: inactive
- AC50 [16]: 30 µM (active)
- outcome [17]: inactive
- outcome [5]: inactive
- outcome [18]: inactive
- outcome [8]: inactive
- outcome [9]: inactive
- AC50 [13]: 30 µM (active)

SMILES: O=NN1CCCCCC1
- outcome [1]: inactive
- outcome [2]: inactive
- outcome [3]: inactive
- outcome [7]: inactive
- outcome [8]: inactive
- outcome [12]: inactive
- outcome [13]: inactive

SMILES: CCCCCCCCCCCCCl
- outcome [1]: inactive
- outcome [2]: inactive
- outcome [3]: inactive
- outcome [6]: inactive
- outcome [8]: inactive
- outcome [11]: inactive
- AC50 [13]: 65.2 µM (active)
